Results filed as inconclusive are left out. Activity calls are given as the source filed them. The call rests on the fitted dose curve; in most records, active means well fitted inhibition curve with a large enough effect; inconclusive means small, poorly fitted or top-dose-only effect; inactive means flat fitted curve, though single readings scatter.
Each compound was assayed on CRL-7250 (assay: Cytotoxic Profiling of Annotated Libraries Using Quantitative High-Throughput Screening (AID 1296008; further: nearly all actives have a fitted effect of over 60% in size)). Details: Five cell lines viability, CellTiter-Glo ATP luminescence, 48-72 h; max response: active compounds read low.
Method in brief: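 Cells exposed to compounds for 48 or 72 hr at 37 degrees Celsius. Viability read as ATP-coupled luminescence with CellTiter-Glo after 10 min at room temperature.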
On the % scale 0 is the no-effect control and ±100 the full control effect; potency means the concentration at half of the fitted maximal effect.

Compound	max response	outcome	Potency
CC(=O)O[C@H]1CC[C@H](C)[C@@]2(C)[C@H](OC(C)=O)c3c(C)coc3C(=O)[C@H]12	-18.1% (inactive)	–	–
CC1(C)CCC2(C(=O)OC3OC(CO)C(O)C(O)C3O)CCC3(C)C(=CCC4C5(C)CCC(OC6OC(C(=O)O)C(OC7OC(CO)C(O)C(O)C7O)C(OC7OC(CO)C(O)C(O)C7O)C6O)C(C)(C)C5CCC43C)C2C1 (stereo not given)	3.03% (inactive)	–	–
O=S(=O)(NC1CCC(c2cc(F)ccc2F)(S(=O)(=O)c2ccc(Cl)cc2)CC1)C(F)(F)F (stereo not given)	–	inactive	–
CS(=O)(=O)N(CC(=O)NCC1CC1)c1cc(C(F)(F)F)ccc1Cl	-0.912% (inactive)	–	–
CC(=O)O[C@@H]1[C@H](O[C@@H]2O[C@@H](CO)[C@H](O)[C@H]2O)[C@@H](O[C@@H]2O[C@@H](C)[C@H](O[C@@H]3OC[C@@H](O)[C@H](O)[C@H]3O)[C@@H](O)[C@H]2O)[C@H](OC(=O)[C@]23CCC(C)(C)C[C@H]2C2=CCC4[C@@]5(C)CC[C@H](O[C@@H]6O[C@H](C(=O)O)[C@@H](O)[C@H](O)[C@H]6O[C@@H]6O[C@H](CO)[C@H](O)[C@H](O)[C@H]6O)[C@@](C)(C=O)C5CC[C@@]4(C)[C@]2(C)CC3)O[C@@H]1C (stereo not given in full)	–	inactive	–
CC1(C)CCCC2(C)C(CO)C(CO)=CCC12 (stereo not given)	-20.3% (inactive)	–	–
C/C=C(/COC(=O)/C(C)=C/C)C(=O)OC(CC)c1ccc(OC)c(OC)c1 (stereo not given)	3.89% (inactive)	–	–
CCCN1CCN(c2ccc(C(=O)NC3(C(=O)NCC#N)CCCCC3)cc2)CC1	-0.563% (inactive)	–	–
C=C[C@H]1[C@H](O[C@@H]2O[C@H](CO)[C@@H](O)[C@H](O)[C@H]2O)OC=C(C(=O)OC)[C@H]1C[C@@H]1c2cc(O)c(O)cc2CCN1C(C)=O	-23.5% (inactive)	–	–
CC(C)C(N)C(=O)OCCOCn1cnc2c(=O)[nH]c(N)nc21 (stereo not given)	2.37% (inactive)	–	–
C[C@@H]1O[C@@H](O[C@H]2[C@H](O)[C@@H](O[C@@H]3O[C@H](CO)[C@@H](O)[C@H](O[C@@H]4O[C@H](CO)[C@@H](O)[C@H](O)[C@H]4O)[C@H]3O)[C@H](O[C@H]3CC[C@@]4(C)C(=CC[C@@H]5C4CC[C@@]4(C)C5C[C@@H]5OC6(CC[C@@](C)(CO[C@@H]7O[C@H](CO)[C@@H](O)[C@H](O)[C@H]7O)O6)[C@@H](C)[C@@H]54)C3)O[C@@H]2CO)[C@H](O)[C@H](O)[C@H]1OC1OC(CO)C(O)C(O)C1O (stereo not given in full)	-6.48% (inactive)	–	–
CC(C)CC1NC(=O)C(C)NC(=O)C(CC(C)C)OC(=O)CCCNC1=O (stereo not given)	-2.1% (inactive)	–	–
CC1OC(OC2CCC3(C)C(CCC4(C)C3CC=C3C5CC(C)(C)CCC5(C(=O)OC5OC(CO)C(O)C(O)C5O)CCC34C(=O)O)C2(C)C)C(O)C(O)C1O (stereo not given)	–	inactive	–
COc1ccc(CNC(=O)c2cc(-c3cncc(C)c3)ncc2-c2nccs2)nc1OC	–	inactive	–
Cc1cc(C(=O)Nc2cccc(C(=O)Nc3cccc(C(F)(F)F)c3)c2)on1	4.99% (inactive)	–	–
COc1cc2c(cc1O)[C@H](c1ccc(O[C@@H]3O[C@H](CO)[C@@H](O)[C@H](O)[C@H]3O)c(OC)c1)[C@@H](CO)[C@](O)(CO)C2	4.77% (inactive)	–	–
CC(=O)OC1C(c2ccccc2)CCC(c2ccccc2)C1OC(C)=O (stereo not given)	2.93% (inactive)	–	–
C=C1CC[C@@H]2[C@@](C)(CO[C@@H]3O[C@H](CO)C(O)[C@H](O)C3O)[C@H](O)CC[C@@]2(C)[C@@H]1CC/C(C)=C/CO (stereo not given in full)	–	inactive	–
CC(C)(C)NS(=O)(=O)c1cncc(-c2cc(F)c3nc(N)nn3c2)c1	–	inactive	–
CC(=O)O[C@@H]1c2c(C)coc2C(=O)[C@@]23O[C@@H]2CC[C@H](C)[C@@]13C	3.98% (inactive)	–	–
C/C=C/c1cc(OC)c2c(c1)[C@@H](C)[C@@H](c1ccc(O)c(OC)c1)O2	-4.41% (inactive)	–	–
CCOc1cc(C(=O)N2CCC(N3CCN(C)CC3)CC2)ccc1Nc1ncc2c(n1)N(C1CCCC1)c1ccccc1C(=O)N2C	–	–	10.3 µM (active)
O=C(Nc1ccc(S(=O)(=O)Nc2ccccc2Cl)c(Cl)c1)c1ccccn1	0.561% (inactive)	–	–
CC1=CCC2C(C)(C)CCC[C@]2(C)[C@@]12CC[C@](C)(CC(=O)O)O2 (stereo not given in full)	-19.8% (inactive)	–	–
CC1CC[C@]2(C(=O)O)CC[C@]3(C(=O)O)C(=CCC4[C@@]5(C)CC[C@H](OC6OC(C)C(O)C(OC7OC(CO)C(O)C(O)C7O)C6O)C(C)(C)C5CC[C@]43C)C2C1C (stereo not given in full)	-0.92% (inactive)	–	–
